The campaign covered roughly 39,000 compounds. About 1,500 (3.8%) were called active. Only a selection was taken, and actives are over-represented in it overall.
Test system: HSkMC (human skeletal muscle cells)
Experiment: cytotoxicity call (relative viability < 0.9)
Conditions: 10 µM

Row | Compound | cytotoxicity call
1 | Cc1noc(C)c1S(=O)(=O)Nc1ccc2c(c1)CC(=O)N([C@@H](C)CO)C[C@H](C)[C@@H](CN(C)CC1CC1)O2 | inactive
2 | C[C@@H]1CN([C@@H](C)CO)S(=O)(=O)c2ccc(C#CCC3CCCC3)cc2O[C@@H]1CN(C)C(=O)c1cnccn1 | inactive
3 | Cc1ccc(Nc2nnc(-c3ccccc3)c3ccccc23)cc1 | inactive
4 | COc1ccc(NC(=O)Nc2ccc3c(c2)CC(=O)N([C@@H](C)CO)C[C@H](C)[C@@H](CN(C)C(=O)Nc2ccc(C(F)(F)F)cc2)O3)cc1 | inactive
5 | C[C@H]1CN([C@@H](C)CO)C(=O)c2cc(Br)cnc2O[C@H]1CN(C)Cc1ccccc1C(=O)O | inactive
6 | N[C@@H](CC(=O)O)c1cccc([N+](=O)[O-])c1 | inactive
7 | COc1ccc(CN(C)C[C@@H]2Oc3ccc(NS(=O)(=O)c4cn(C)cn4)cc3CC(=O)N([C@@H](C)CO)C[C@H]2C)cc1 | inactive
8 | COc1ccc(NC(=O)N(C)C[C@H]2OCCCC[C@@H](C)Oc3ccc(NC(=O)Nc4cccc5ccccc45)cc3C(=O)N([C@H](C)CO)C[C@@H]2C)cc1 | inactive
9 | COc1ccc2cc(-c3cc(-c4cc(Cl)cc(Cl)c4)nn3[C@@H](C)c3ccc(C(=O)NCCC(=O)O)cc3)ccc2c1 | active
10 | Fc1ccc(Nc2ncnc3sc(-c4ccccc4)cc23)cc1 | active
11 | O=C1CN(S(=O)(=O)Cc2ccccc2)C[C@H]2[C@H](c3ccc(C#Cc4ccc(F)cc4)cc3)[C@@H](CO)N12 | active
12 | O=C(N[C@@H]1CC[C@@H](CC(=O)N2CCOCC2)O[C@H]1CO)c1ccccn1 | inactive
13 | C[C@H](CO)N1C[C@H](C)[C@@H](CN(C)C(=O)Nc2ccccc2)Oc2ccc(NC(=O)Nc3ccc(C(F)(F)F)cc3)cc2CC1=O | inactive
14 | C[C@H]1CCCCO[C@H](CN(C)C(=O)Cc2ccccc2)[C@@H](C)CN([C@@H](C)CO)C(=O)c2cc(NS(=O)(=O)c3ccc(Cl)cc3)ccc2O1 | active
15 | CC(C)NC(=O)Nc1ccc2c(c1)CC(=O)N([C@@H](C)CO)C[C@@H](C)[C@@H](CN(C)C(=O)NC1CCCCC1)O2 | inactive
16 | CC(C)NC(=O)N(C)C[C@H]1Oc2ccc(NC(=O)CCN3CCOCC3)cc2CC(=O)N([C@@H](C)CO)C[C@@H]1C | inactive
17 | C[C@@H]1CN([C@H](C)CO)C(=O)Cc2cc(NC(=O)Nc3ccc4c(c3)OCO4)ccc2O[C@@H]1CN(C)Cc1ccc(Cl)c(Cl)c1 | active

Row | Compound | cytotoxicity call
18 | O=C(C[C@H]1C[C@H]2c3cc(NC(=O)NC4CCCC4)ccc3O[C@H]2[C@H](CO)O1)NCCN1CCCCC1 | inactive
19 | C[C@@H]1CCCCO[C@H](CN(C)C(=O)Nc2cccc3ccccc23)[C@H](C)CN([C@@H](C)CO)C(=O)c2cc(NS(=O)(=O)c3ccc(F)cc3)ccc2O1 | inactive
20 | Cc1noc(C)c1NC(=O)N(C)C[C@@H]1OCCCC[C@H](C)Oc2ccc(NS(=O)(=O)c3ccccc3)cc2C(=O)N([C@@H](C)CO)C[C@@H]1C | inactive
21 | O=C(C[C@H]1CC[C@H]2[C@@H](COC[C@@H](O)CN2C(=O)c2ccccc2F)O1)N1CCN(c2ccccc2)CC1 | inactive
22 | CC(C)NC(=O)N(C)C[C@@H]1Oc2ccc(NC(=O)Nc3ccc4c(c3)OCO4)cc2C(=O)N([C@@H](C)CO)C[C@H]1C | inactive
23 | C[C@H](CO)N1C[C@H](C)[C@H](CN(C)Cc2cccc(C(F)(F)F)c2)OCc2ccccc2-c2ccccc2C1=O | inactive
24 | COc1ccc(S(=O)(=O)Nc2ccc3c(c2)C(=O)N([C@H](C)CO)C[C@H](C)[C@@H](CN(C)Cc2ccc(Oc4ccccc4)cc2)O3)cc1 | active
25 | CC(C)(C(=O)O)c1ccc([C@@H](O)CCCN2CCC(C(O)(c3ccccc3)c3ccccc3)CC2)cc1 | inactive
26 | COc1ccc2c3c([nH]c2c1)[C@H](CO)N(Cc1ccc(cc1)Cl)C[C@]13CN(CCc2ccccc2)C1 | active
27 | NNC(=O)CCc1ccccc1 | inactive
28 | C[C@@H]1CN([C@H](C)CO)C(=O)Cc2cc(NS(=O)(=O)c3cn(C)cn3)ccc2O[C@@H]1CN(C)C(=O)Nc1ccccc1 | inactive
29 | COC(=O)CCCCCCC(=O)Nc1ccc([C@H]2O[C@@H](CSc3nc(-c4ccccc4)c(-c4ccccc4)o3)C[C@H](c3ccc([N+](=O)[O-])cc3)O2)cc1 | inactive
30 | C[C@H](CO)N1C[C@H](C)[C@H](CN(C)S(C)(=O)=O)OCCCC[C@H](C)Oc2ccc(NS(=O)(=O)c3ccc(F)cc3)cc2C1=O | inactive
31 | O=C(NO)c1cccnc1 | inactive
32 | C[C@H]1CCCCO[C@@H](CN(C)C(=O)Nc2ccc3c(c2)OCO3)[C@@H](C)CN([C@@H](C)CO)C(=O)c2cc(NC(=O)c3ccncc3)ccc2O1 | inactive
33 | Cc1ccc2[nH]c(=O)c(C3=NN(C(=O)CCC(=O)O)[C@H](c4ccc(Br)cc4)C3)c(-c3ccccc3)c2c1 | inactive
34 | C[C@@H]1CN([C@H](C)CO)C(=O)c2cc(NC(=O)CCCN(C)C)ccc2O[C@H]1CN(C)S(=O)(=O)c1ccccc1 | inactive

From the antibiotic and cytotoxicity screens of Wong et al. (2023)
